We go through 16 molecules from PubChem BioAssay.

Assay [1] can be described thus: compounds binding Alexa647 anti-His antibody – biochemical, small-molecule microarray, 635 nm fluorescence, artefact control for SMM control protein annotation, primary screen (AID 1128).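 Note: score merges feature fluorescence with signal-to-noise for each printed compound spot.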 Particulars: higher = more signal.
Assay [2] relates to Human papillomavirus type 1a E7 protein (residues 1-88). In words: HPV1a E7 small-molecule binders, primary screen, biochemical, small-molecule microarray, residues 1-88, 635 nm (AID 1129). The settings on record: small-molecule microarray binding, fluorescence 635 nm; higher = more signal.
Assay [3] addresses Focal adhesion kinase 1 (Homo sapiens) (UniProt Q05397). The assay can be described thus: PTK2 protein binding on printed compound slides – biochemical, small-molecule microarray, 635/667 nm fluorescence, BSA, DTT, primary screen (AID 1130).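 Note: composite of spot emission at 667 nm and signal to noise over triplicate slides.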 Particulars: 635 nm fluorescence, higher = more signal.
For assay [4], the system named is Fibrinogen (Alexa647-labelled). The assay can be described thus: Alexa647-fibrinogen binding to printed small molecules – biochemical, small-molecule microarray, 635/667 nm fluorescence, artefact control for SMM control-protein annotation, profiling panel (AID 1131).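 Note: z-score merges 667 nm fluorescence with per-spot signal-to-noise over triplicate slides.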 The settings on record: fibrinogen-A647 binding fluorescence, higher = more signal.
Assay [5] concerns the target Follistatin (Homo sapiens) (UniProt P19883). In words: FST protein binding to printed compounds – biochemical, small-molecule microarray, 635/667 nm fluorescence, primary screen (AID 1132). Particulars: 635 nm fluorescence, higher = more signal.
Assay [6] addresses Fibroblast growth factor 2 (Homo sapiens) (UniProt P09038). The assay can be described thus: basic fibroblast growth factor binding to printed compounds – biochemical, small-molecule microarray, 635/667 nm fluorescence, primary screen (AID 1133). Particulars: FGF2, fluorescence 635/667, higher = more signal.
Assay [7] can be described thus: JC-1 mitochondrial potential readout, lung cancer cells – cell-based, A549, JC-1 fluorescence, basal, 24 h, 100 nL, profiling panel (AID 1138).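 Note: A549 lung adenocarcinoma cells under basal conditions with no added stimulus; test concentration not given here.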 The settings on record: higher = more signal.
For another assay, the system named is Lefty1. The assay can be described thus: Lefty1 protein binding to printed compounds – biochemical, small-molecule microarray, 635/667 nm fluorescence, primary screen (AID 1139). Particulars: fluorescence 635/667, higher = more signal.
In assay [8] the test system is wheat germ agglutinin (Triticum aestivum), Alexa647-labelled. The assay can be described thus: Alexa647-WGA lectin binding to printed small molecules – biochemical, small-molecule microarray, 635/667 nm fluorescence, artefact control for SMM control-protein annotation, profiling panel (AID 1140).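 Note: score merges 667 nm feature emission with signal to noise over triplicate slides.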 Particulars: WGA-A647 binding, 635 nm fluorescence, higher = more signal.

Assay [9] has as its target Luciferin 4-monooxygenase (Photinus pyralis) (UniProt P08659). In words: inhibition of purified Photinus pyralis luciferase – biochemical, luminescence, purified enzyme, 2006 set, primary screen (AID 1141).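 Note: cell-free assay with purified firefly luciferase at 100 ng per well in PBS; test concentration not given here.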 The settings on record: purified firefly luciferase, SteadyGlo luminescence, 30 min; higher = more signal, called active from +8 up or from −8 down.

Molecules are shown by their SMILES. Active and inactive are the calls of the source.

Luciferin 4-monooxygenase (Photinus pyralis), sequence (P08659 whole entry, looked up): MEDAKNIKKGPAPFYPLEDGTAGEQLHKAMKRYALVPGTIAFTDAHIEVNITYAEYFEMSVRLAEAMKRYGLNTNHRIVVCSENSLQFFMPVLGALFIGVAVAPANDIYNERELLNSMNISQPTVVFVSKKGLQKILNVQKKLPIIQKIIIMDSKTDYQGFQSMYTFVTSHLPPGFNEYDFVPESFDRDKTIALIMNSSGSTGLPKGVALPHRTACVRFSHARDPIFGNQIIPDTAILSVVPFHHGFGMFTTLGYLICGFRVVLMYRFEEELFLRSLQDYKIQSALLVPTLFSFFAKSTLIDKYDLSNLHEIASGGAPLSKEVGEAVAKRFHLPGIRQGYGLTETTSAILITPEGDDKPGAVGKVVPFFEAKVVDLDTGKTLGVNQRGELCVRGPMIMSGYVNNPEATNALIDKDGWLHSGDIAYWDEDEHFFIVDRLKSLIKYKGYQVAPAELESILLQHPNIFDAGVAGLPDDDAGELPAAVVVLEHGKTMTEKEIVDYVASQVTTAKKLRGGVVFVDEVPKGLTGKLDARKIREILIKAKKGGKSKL
Follistatin (Homo sapiens), sequence (P19883 whole entry, looked up): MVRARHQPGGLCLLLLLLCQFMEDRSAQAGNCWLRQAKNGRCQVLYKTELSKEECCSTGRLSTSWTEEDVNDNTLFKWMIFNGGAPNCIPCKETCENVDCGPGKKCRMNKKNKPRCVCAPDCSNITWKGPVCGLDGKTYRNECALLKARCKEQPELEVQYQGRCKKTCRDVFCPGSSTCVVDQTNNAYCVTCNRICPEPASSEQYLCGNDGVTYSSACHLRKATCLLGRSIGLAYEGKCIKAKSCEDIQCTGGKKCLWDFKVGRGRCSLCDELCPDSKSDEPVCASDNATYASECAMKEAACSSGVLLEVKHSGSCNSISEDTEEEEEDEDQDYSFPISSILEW
Fibroblast growth factor 2 (Homo sapiens), sequence (P09038 whole entry, looked up): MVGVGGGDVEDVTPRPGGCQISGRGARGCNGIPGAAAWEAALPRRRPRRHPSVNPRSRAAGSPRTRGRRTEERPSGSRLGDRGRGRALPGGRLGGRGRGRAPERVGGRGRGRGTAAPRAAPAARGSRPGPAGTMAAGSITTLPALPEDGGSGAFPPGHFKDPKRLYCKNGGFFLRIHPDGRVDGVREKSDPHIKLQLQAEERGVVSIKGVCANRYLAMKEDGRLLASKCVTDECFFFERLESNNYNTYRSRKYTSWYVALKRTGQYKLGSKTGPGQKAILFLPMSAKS
Focal adhesion kinase 1 (Homo sapiens), sequence (Q05397 whole entry, looked up): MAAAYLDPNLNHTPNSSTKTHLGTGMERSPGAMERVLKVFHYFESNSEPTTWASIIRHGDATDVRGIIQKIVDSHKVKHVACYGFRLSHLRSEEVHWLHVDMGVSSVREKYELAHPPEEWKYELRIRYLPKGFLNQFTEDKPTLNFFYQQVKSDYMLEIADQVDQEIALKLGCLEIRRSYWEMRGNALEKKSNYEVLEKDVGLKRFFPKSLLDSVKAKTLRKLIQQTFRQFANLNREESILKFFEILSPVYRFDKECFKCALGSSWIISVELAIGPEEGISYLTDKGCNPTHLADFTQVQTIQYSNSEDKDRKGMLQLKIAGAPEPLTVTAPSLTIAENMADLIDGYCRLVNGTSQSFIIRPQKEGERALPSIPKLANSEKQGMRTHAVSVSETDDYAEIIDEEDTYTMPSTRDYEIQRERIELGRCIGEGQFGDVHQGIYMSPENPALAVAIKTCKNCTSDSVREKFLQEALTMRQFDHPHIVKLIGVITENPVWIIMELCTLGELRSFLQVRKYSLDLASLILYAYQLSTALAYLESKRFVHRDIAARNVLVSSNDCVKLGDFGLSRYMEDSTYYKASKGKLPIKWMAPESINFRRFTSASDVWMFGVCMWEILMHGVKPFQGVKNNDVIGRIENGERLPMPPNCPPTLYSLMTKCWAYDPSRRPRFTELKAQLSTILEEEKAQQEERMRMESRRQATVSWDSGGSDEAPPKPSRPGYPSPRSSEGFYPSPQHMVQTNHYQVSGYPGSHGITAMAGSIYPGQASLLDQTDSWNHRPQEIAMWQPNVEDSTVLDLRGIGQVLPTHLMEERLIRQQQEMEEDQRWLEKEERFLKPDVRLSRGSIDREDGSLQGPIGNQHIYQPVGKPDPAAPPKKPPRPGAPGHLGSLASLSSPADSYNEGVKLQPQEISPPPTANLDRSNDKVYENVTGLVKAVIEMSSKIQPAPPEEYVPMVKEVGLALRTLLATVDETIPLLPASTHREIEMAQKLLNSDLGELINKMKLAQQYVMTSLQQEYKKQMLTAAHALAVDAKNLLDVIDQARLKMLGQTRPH

With `CO[C@H]1O[C@H](CO)[C@@H](OC(=O)Nc2ccc3c(c2)OCO3)[C@H](OC(=O)Nc2ccc3c(c2)OCO3)[C@@H]1OC(=O)Nc1ccc2c(c1)OCO2`, the composite z-score in [1] was 1.67; in assay [2] it was 1.3; in assay [3] it was 0.347; in [4], 1; in [5] it was 0.997; in assay [6] it was 0.366. For the same molecule, the figures for the composite z-score (in the assay on Lefty1; in assay [8]) were 0.484 and 0.682, respectively. For the same molecule, the figures for the z-score in assay [7] and in assay [9] were 0.0347 and -9.67 (active), respectively.
In the case of `C[C@@H]1NC(=O)[C@@H](Cc2ccccc2)NC(=O)[C@@]23C(=O)N[C@@H](Cc4ccccc4)C2[C@H](C)[C@@]2(C)O[C@H]2C3/C=C/C/C=C\CNC1=O` (stereo not given in full), the composite z-score in [1] is -0.116; in assay [2], -0.514; in [3] it was -0.0535; in [4], -0.913; in assay [5], 0.41; in assay [6] it was -0.0086. For the same molecule, the composite z-score in the assay with Lefty1 was 0.633; in [8] it was -0.889. Besides, the z-score in assay [7] is -0.0637; in [9], -1.03 (inactive).
On to `COCCOC(=O)N1C(=O)[C@@]2(c3cc(C#CC4(O)CCCCCC4)ccc31)[C@H](C(=O)N1CCc3cc(OC)c(OC)cc3C1)[C@H]1C(=O)O[C@H](c3ccccc3)[C@H](c3ccccc3)N1[C@@H]2c1ccc(OCCO)cc1`, for which the composite z-score in assay [1] was found to be 0.244; in assay [2], 0.867; in assay [3], 1.06; in [4], 0.682; in [5], 1.29; in assay [6] it was 1.32. The composite z-score in the assay on Lefty1 came to 1.23; in [8], 0.475. In addition, the z-score was -1.11 in assay [7] and -1.07 (inactive) in [9].
For the molecule `COC(=O)[C@@]1(Cc2ccc(F)cc2)[C@H]2c3cc(C(=O)N(C)C)n(CCc4ccc(OC)c(Br)c4)c3C[C@H]2CN1C(=O)c1ccccc1`, the composite z-score is 1.18 in [1]; 0.902 in assay [2]; 0.178 in assay [3]; 0.626 in assay [4]; -0.0313 in assay [5]; -0.433 in [6]. Also, the figures for the composite z-score (in the assay on Lefty1; in assay [8]) were -0.337 and 0.187, respectively. The z-score in assay [7] is -0.638; in [9], -0.499 (inactive).
As to `COc1cc2c(cc1O)C(C1CC1)N(Cc1cccc(OC(F)(F)F)c1)CC2` (stereo not given), the composite z-score is -0.144 in assay [1]; -0.922 in [2]; -0.662 in [3]; -1.03 in [4]; 0.167 in [5]; 0.357 in [6]. Moreover, the composite z-score was -0.255 in the assay with Lefty1 and -0.181 in [8]. The z-score in assay [7] is -1.46; in assay [9], 0.187 (inactive).
As to `[N-]=[N+]=Nc1ccccc1C[C@]1(C(=O)NCC(O)CO)COC(c2ccc(OCCCO)cc2)=N1` (stereo not given in full), the composite z-score is 1.91 in assay [1]; 1.23 in assay [2]; 0.352 in assay [3]; 0.579 in assay [4]; -0.0953 in assay [5]; -0.483 in [6]. In addition, the composite z-score in the assay on Lefty1 is -0.729; in [8] it was 0.14. Besides, the z-score is 2 in [7] and -4.04 (inactive) in assay [9].
On to `CN(C)C(=O)[C@]1(Cc2ccccc2CN=[N+]=[N-])N=C(c2ccc(OCCCO)cc2)O[C@@H]1c1ccccc1`, for which the composite z-score is 2.24 in assay [1]; 1.22 in assay [2]; 0.48 in assay [3]; 0.947 in assay [4]; 0.987 in assay [5]; 0.658 in [6]. In addition, the composite z-score with Lefty1 worked out at 0.035; in assay [8], 1.02. Also, the z-score is -0.439 in [7] and 0.582 (inactive) in [9].
As to `COC(=O)c1c(CC[C@@H](CO)NC(=O)N[C@@H](C)Cn2cc(-c3ccccn3)nn2)oc(C(C)=O)c1C(=O)OC`, the composite z-score in assay [1] was 1.73; in assay [2] it was -0.0012; in [3], -0.291; in assay [4] it was -0.676; in [5], 1.28; in [6] it was 0.707. For the same molecule, the composite z-score with Lefty1 was determined as 0.936; in assay [8], 0.184. The z-score in assay [7] was -0.467; in assay [9] it was 0.641 (inactive).
As for `C=C(COC)/C(=C/C[C@H](OC(=O)c1ccncc1)c1ccc(CO)o1)c1cnc2ccccc2c1`, the composite z-score came to 0.283 in [1]; 1.15 in assay [2]; 0.382 in [3]; 0.271 in assay [4]; 1.25 in assay [5]; 0.222 in assay [6]. For the same molecule, the composite z-score is 1.57 in the assay with Lefty1 and 0.734 in assay [8]. The results for the z-score in [7] and in [9] were 0.818 and -1.72 (inactive), respectively.
Turning to `Cn1cccc1C(O)C1C=CC2C(=O)N(c3ccccc3)C(=O)C2N1Nc1ccccc1` (stereo not given), the composite z-score in [1] was 0.933; in [2] it was 1.23; in assay [3], 0.848; in assay [4], 0.954; in [5], 1.29; in assay [6] it was 0.984. Besides, the figures for the composite z-score (in the assay on Lefty1; in assay [8]) were 0.475 and 0.557, respectively. In addition, the z-score was 0.569 in [7] and -0.589 (inactive) in assay [9].
As for `O[C@@H](Cc1ccccc1)[C@@H](/C=C/C1CC1)N(CC#Cc1ccccc1)Cc1ccccc1Br`, the composite z-score is 0.167 in assay [1]; -0.33 in assay [2]; 0.284 in [3]; -0.651 in [4]; -1.12 in [5]; -1.71 in assay [6]. Besides, the composite z-score in the assay with Lefty1 is -0.512; in [8] it was -1.11. The figures for the z-score in [7] and in assay [9] were 0.163 and -0.375 (inactive), respectively.
`CCCCCCc1nc(Cc2cc(OC)c(OC)c(OC)c2)cc2c1[Si](C(C)C)(C(C)C)OC2`: the composite z-score in assay [1] was -0.215; in assay [2], -0.517; in assay [3], -0.191; in assay [4], -0.0217; in [5] it was 0.422; in assay [6], 0.521. For the same molecule, the composite z-score was 0.566 in the assay with Lefty1 and -0.0555 in assay [8]. In addition, the values for the z-score in [7] and in [9] were 0.185 and 0.809 (inactive), respectively.
Turning to `COCCOC(=O)N1C(=O)[C@@]2(c3cc(C#CC4=CCCCC4)ccc31)[C@H](c1ccccc1OCCO)N1[C@H](c3ccccc3)[C@H](c3ccccc3)OC(=O)[C@H]1[C@@H]2C(=O)NC[C@H](O)c1ccccc1`, the composite z-score in [1] worked out at 0.705; in assay [2] it was 1.14; in assay [3], 0.303; in [4], 0.882; in [5], 1.36; in assay [6], 1.52. The composite z-score came to 1.46 in the assay with Lefty1 and 0.658 in assay [8]. For the same molecule, the z-score in assay [7] was -0.701; in assay [9] it was -1.04 (inactive).
With `COCC(=C=CC[C@H](O)c1ccccc1OCCO)C[C@H](O)c1ccccn1`, the composite z-score is 0.247 in [1]; 0.128 in [2]; -0.17 in [3]; -0.473 in assay [4]; 1.02 in assay [5]; 0.262 in assay [6]. Besides, the composite z-score in the assay with Lefty1 was 0.426; in [8] it was -0.0118. The z-score is 1.5 in assay [7] and -1.02 (inactive) in assay [9].
Regarding `COCCOC(=O)N1C(=O)[C@@]2(c3ccccc31)[C@H](C(=O)NC[C@H](O)c1ccccc1)[C@H]1C(=O)O[C@H](c3ccccc3)[C@H](c3ccccc3)N1[C@@H]2c1ccc(O)cc1`, the composite z-score in [1] was 1.43; in assay [2], 1.26; in assay [3], 0.818; in assay [4], 0.965; in [5], 1.34; in [6], 1.61. The composite z-score with Lefty1 was 1.23; in [8], 0.648. In addition, the z-score was -1.17 in assay [7] and 0.883 (inactive) in assay [9].
Turning to `CCCCCCCCCC(O)C1C=CC2C(=O)N(c3ccccc3)C(=O)C2N1Nc1cc(OC)c(OC)c(OC)c1` (stereo not given), the composite z-score was 0.374 in assay [1]; 0.675 in assay [2]; 0.636 in assay [3]; 0.585 in assay [4]; 0.0214 in [5]; -1.09 in assay [6]. Moreover, the composite z-score is -0.312 in the assay with Lefty1 and 0.172 in assay [8]. The z-score in [7] is -0.512; in [9] it was -1.96 (inactive).
